Values joined by “and” are separate entries in the source; they are usually repeats but may differ in a detail not shown here. Equal entries are not always repeated. Inconclusive results are not listed. Entries that show only a call come without a potency. A structure can be active in one record and inactive in another. Active and inactive are the calls of the source. Unless noted, the call rests on the fitted dose curve; in most records, active means well fitted curve in the direction sought with a large enough effect in the repeat runs; inconclusive means weak or mixed curves; inactive means no such curve, though single readings can be large; an effect the other way counts as inactive or inconclusive.
Experiments:
[1] = qHTS assay for small molecules that induce genotoxicity in human embryonic kidney cells expressing luciferase-tagged ATAD5 (AID 651632); further: nearly all actives have a fitted effect of over 15% in size; further: potency means the concentration at half of the fitted maximal effect
Procedure, shortened: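 HEK293T cells carrying luciferase-tagged ATAD5 were given compound or DMSO vehicle and incubated 16 hr at 37C, 5% CO2. Luciferase activity was read after 30 min at room temperature with Amplite; a rise signals genotoxic stress.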

[2] = qHTS assay for small molecule disruptors of the mitochondrial membrane potential (AID 720635); further: potency means the concentration at half of the fitted maximal effect
Procedure, shortened: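 HepG2 cells (2,000/well) attached overnight at 37C, then took compound for 1 hr at 37C, 5% CO2. Mito-MPS dye was added for 30 min; fluorescence was read at 490/535 nm (monomers) and 540/590 nm (aggregates).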

[3] = qHTS assay to test for compound auto fluorescence at 590 nm (red) in HepG2 cells (AID 720674)
Procedure, shortened: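 Rose Bengal sodium served as the red fluorophore standard. HepG2 monolayers (overnight attachment, MEM with 10% FBS) were exposed to test compounds for 1 hr at 37 C and read at Ex 540/Em 590 nm.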

[4] = qHTS assay to test for compound auto fluorescence at 535 nm (green) in HepG2 cells (AID 720675); further: potency means the concentration at half of the fitted maximal effect
[5] = qHTS assay to test for compound auto fluorescence at 460 nm (blue) in HEK293 cells (AID 720678)
Procedure, shortened: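 After cell attachment (4-5 hr, 37C), compounds were pinned onto HEK293 monolayers in 10% dialyzed FBS medium. The blue channel (405/460 nm) was read following overnight culture. Equivalency was calculated against triamterene.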

[6] = qHTS assay to test for compound auto fluorescence at 590 nm (red) in HEK293 cells (AID 720679)
Procedure, shortened: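 Plates of HEK293 cells (10% dialyzed FBS) are treated with 23 nL compound or DMSO vehicle after a 4-5 hr attachment period, incubated overnight at 37C, and read for red fluorescence at 540/590nm.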

[7] = qHTS assay for small molecules that induce genotoxicity in human embryonic kidney cells expressing luciferase-tagged ATAD5 - cell viability (AID 651634; calls by dose curve; further: nearly all actives have a fitted effect of over 25% in size; further: potency means the concentration at half of the fitted maximal effect)
Procedure, shortened: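 HEK293T cells carrying luciferase-tagged ATAD5, 2,000 cells/well, exposed to compound for 15.5 hr at 37C. Viability read as live-cell protease activity by CellTiter-Fluor fluorescence after 30 min at 37C.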

[8] = qHTS assay for small molecule disruptors of the mitochondrial membrane potential - cell viability (AID 720634; calls by dose curve; further: nearly all actives have a fitted effect of over 20% in size; further: potency means the concentration at half of the fitted maximal effect)
Procedure, shortened: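 HepG2 cells, 2,000 per well, attached overnight, then treated 1 hr at 37 C, 5% CO2. Viability read as ATP by CellTiter-Glo luminescence after 30 min at room temperature. Read in the same wells as the m-MPI membrane-potential dye assay.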

[9] = qHTS assay for small molecule agonists of the p53 signaling pathway - cell viability (AID 651633; calls by dose curve; further: nearly all actives have a fitted effect of over 30% in size; further: potency means the concentration at half of the fitted maximal effect)
Procedure, shortened: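 p53RE-bla cells, seeded at 4,000 per well and rested 5 h at 37 C/5% CO2, received compounds in DMSO for 16 h at 37 C. CellTiter-Glo was then added, and luminescence was read after 30 min at room temperature to gauge cytotoxicity.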

SMILES | Potency [1] | Potency [2] | Potency [3] | Potency [4] | outcome [5] | Potency [6] | Potency [7] | Potency [8] | Potency [9]
COC(=O)C1=C(C)NC(C)=C(C(=O)OCCN(C)Cc2ccccc2)C1c1cccc([N+](=O)[O-])c1 (stereo not drawn) | inactive | 18.8 µM (active) | inactive | inactive | inactive | inactive |  |  | 
O=C(O)c1ccccc1Nc1cccc(C(F)(F)F)c1 | inactive | 26.6 µM (active) and 43.3 µM (active) | inactive | inactive | inactive | inactive | inactive | inactive | 
S=C(NC1CCCCC1)NC1CCCCC1 | inactive | 53.4 µM (active) and 54.5 µM (active) | inactive | inactive | inactive | inactive | inactive | inactive | 
OC(CCl)CCl | inactive |  | inactive | inactive | inactive | inactive | inactive | inactive | inactive
CC(C)CC(C)(O)C#CC(C)(O)CC(C)C (stereo not drawn) |  | 47.6 µM (active) and 48.6 µM (active) | inactive | inactive | inactive | inactive | inactive | inactive | inactive
Cc1cc2nc3c(=O)[nH]c(=O)nc-3n(C[C@H](O)[C@H](O)[C@H](O)CO)c2cc1C | inactive |  | inactive | 35.5 µM (active) [middle of 4 runs] | inactive | inactive | inactive | inactive | inactive
c1ccc2c(c1)Oc1ccccc1S2 | inactive |  | inactive | inactive | inactive | inactive | inactive | inactive | inactive
CC(C(=O)O)c1cccc(C(=O)c2ccccc2)c1 (stereo not drawn) |  | inactive | inactive | inactive | inactive | inactive |  | inactive | 
CC(C)Oc1ccc2c(=O)c(-c3ccccc3)coc2c1 | 1.19 µM (active) and 2.66 µM (active) |  | inactive | inactive | inactive | inactive | inactive | inactive | inactive
COc1c(Cl)c(Cl)c(Cl)c(Cl)c1Cl | inactive |  | inactive | inactive | inactive | inactive | inactive | inactive | inactive
C[C@]12CCC(=O)C=C1CC[C@@H]1[C@@H]2C(=O)C[C@@]2(C)[C@H]1CC[C@]2(O)C(=O)CO | inactive |  | inactive | inactive | inactive | inactive | inactive | inactive | inactive
O=C(/C=C/C=C/c1ccc2c(c1)OCO2)N1CCCCC1 | 10.9 µM (active) |  | inactive | inactive | inactive | inactive | inactive | inactive | inactive
CC(C)OC(=O)C(C)(C)Oc1ccc(C(=O)c2ccc(Cl)cc2)cc1 | inactive | inactive | inactive | inactive | inactive | inactive | inactive |  | 
OC[C@H]1O[C@@H]2O[C@H]3[C@H](O)[C@@H](O)[C@@H](O[C@H]4[C@H](O)[C@@H](O)[C@@H](O[C@H]5[C@H](O)[C@@H](O)[C@@H](O[C@H]6[C@H](O)[C@@H](O)[C@@H](O[C@H]7[C@H](O)[C@@H](O)[C@@H](O[C@H]8[C@H](O)[C@@H](O)[C@@H](O[C@H]1[C@H](O)[C@H]2O)O[C@@H]8CO)O[C@@H]7CO)O[C@@H]6CO)O[C@@H]5CO)O[C@@H]4CO)O[C@@H]3CO | inactive |  | inactive | inactive | inactive | inactive | inactive | inactive | inactive
Clc1nc(Cl)c(Cl)c(Cl)c1Cl | inactive |  | inactive | inactive | inactive | inactive | inactive | inactive | inactive
O=P(O)(O)O |  | inactive | inactive | inactive | inactive | inactive | inactive | inactive | 
CCOCCOCCO | inactive |  | inactive | inactive | inactive | inactive | inactive | inactive | inactive
COC(=O)Nc1nc2ccc(S(=O)c3ccccc3)cc2[nH]1 (stereo not drawn) | inactive | inactive | inactive | inactive | inactive | inactive | inactive | inactive | inactive
O=c1oc(=O)c2cc3c(=O)oc(=O)c3cc12 | inactive | inactive | inactive | inactive | inactive | inactive | inactive | inactive | 
CC(=O)Oc1ccccc1C(=O)Nc1ncc([N+](=O)[O-])s1 | 1.33 µM (active) | 1.5 µM (active) and 351 nM (active) | inactive | inactive | inactive | inactive | 18.8 µM (active) and 22.1 µM (active) | 0.556 µM (active) | 9.44 µM (active) and inactive
Cc1ccc2c(n1)Oc1ccc(C(C)C(=O)OCC(=O)N(C)C)cc1C2 (stereo not drawn) |  |  | inactive | inactive | inactive | inactive | inactive | inactive | inactive
O=[N+]([O-])c1ccc2c(c1)Cc1ccccc1-2 | inactive |  | inactive | inactive | inactive | inactive | inactive |  | inactive
CN(C)C(=N)N=C(N)N |  | inactive | inactive | inactive | inactive | inactive | inactive | inactive | inactive
C#C[C@]1(O)CC[C@H]2[C@@H]3CCC4=Cc5oncc5C[C@]4(C)[C@H]3CC[C@@]21C | inactive |  | inactive | inactive | inactive | inactive | inactive |  | inactive
O=C(c1ccccc1)c1ccccc1O | inactive | inactive and 61.1 µM (active) | inactive | inactive | inactive | inactive | inactive | inactive | 

— PubChem BioAssay (Tox21)
